# Test results from PubChem BioAssay (EPA / NIEHS).
# Values joined by “and” are separate entries in the source; they are usually repeats but may differ in a detail not shown here. Equal entries are not always repeated. Records with an inconclusive call do not appear. A structure can be active in one record and inactive in another. Active and inactive are the calls of the source. The calls were made as follows, unless noted: active = hit-call score of the fitted dose curve at least 0.9, where 1 is the maximum; inactive = score below 0.9.
# Legend:
# [1] = CCTE_Deisenroth_AIME_384WELL_CTox_Inactive: Cytotoxicity Assessment (CTOX) in CCTE's 384-well Estrogen Receptor Transactivation Assay without AIME metabolic competence (metabolism negative), Deisenroth Lab (AID 2284039; active = hit-call score of the fitted dose curve at least 0.9, where 1 is the maximum;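 also: cell viability via live-cell protease substrate cleaved to fluorescent probe; cells exposed 24 h to medium preincubated 2 h with alginate-water beads without S9; loss of fluorescence signal means loss of viability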)
# Method in brief: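 Fluorescent protease-substrate viability readout after 24 h exposure of VM7Luc4E2 cells to conditioned medium. Chemicals (0.002–200 uM) first sat 2 h over alginate-water beads, no S9. Data fitted bidirectionally, loss of signal meaning viability loss.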
# [2] = target: Estrogen receptor (Homo sapiens) (UniProt P03372); experiment: CCTE_Deisenroth_AIME_384WELL_LUC_Shift: CCTE's 384-well Estrogen Receptor Transactivation Assay with AIME metabolic competence data shift (ERTA luciferase; difference in metabolism positive and negative), Deisenroth Lab (AID 2284041);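 also: shift is response with S9 minus without S9 so positive means metabolism raised ER signal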
# Method in brief: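 Here, parent compounds undergo 2 h phase I metabolism by PB/BNF-induced rat S9 before 24 h transactivation in VM7Luc4E2 cells; the curve models S9-positive minus S9-negative response over a 10-point series.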
# [3] = CCTE_Shafer_MEA_dev_active_electrodes_number: CCTE's Neural Network Formation Assay for Number of Active Electrodes, Shafer Lab (AID 2284040; active = hit-call score of the fitted dose curve at least 0.9, where 1 is the maximum;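 also: potency for loss of active electrodes versus DMSO so lower counts are hits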)
# Method in brief: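 Rat cortical primary cultures, 1.5 x 10^5 cells/well, PEI-coated MEA, laminin drop. Continuous exposure DIV 0–12; full media/compound change DIV 5, 9. Readout: electrodes with mean firing ≥5 spikes/min; AUC across days; loss vs DMSO.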
# [4] = CCTE_Shafer_MEA_dev_burst_rate: CCTE's Neural Network Formation Assay for Burst Rate, Shafer Lab (AID 2284042);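 as to AC50: potency for loss of burst rate below DMSO control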
# Method in brief: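 Exposure ran continuously over 12 days of network development in rat cortical cultures, with compound refreshed during full media changes on DIV 5 and 9. Single-electrode bursts per recording time, well-mean over active electrodes, trapezoidal AUC across days 5–12, fitted downward relative to DMSO.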
# [5] = CCTE_Shafer_MEA_dev_bursting_electrodes_number: CCTE's Neural Network Formation Assay for Number of Bursting Electrodes, Shafer Lab (AID 2284043; active = hit-call score of the fitted dose curve at least 0.9, where 1 is the maximum;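 as to AC50: potency is for loss of bursting electrodes relative to DMSO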)
# Method in brief: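 Primary rat cortical neurons were cultured on PEI-coated 48-well MEA plates (16 electrodes/well) and exposed from plating through day 12, with compound renewed at feeds on DIV 5 and 9. Electrodes bursting ≥1 per 2 min were counted on DIV 5, 7, 9, 12; trapezoidal AUC taken.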
# [6] = CCTE_Shafer_MEA_dev_per_burst_interspike_interval: CCTE's Neural Network Formation Assay for Burst Interspike Interval, Shafer Lab (AID 2284044);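 also: mean spike spacing inside bursts as AUC over recordings on days 5 7 9 12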;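 as to AC50: potency for a decrease of within-burst interspike interval below DMSO level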
# Method in brief: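 Rat cortical primary cultures, 16 electrodes/well; compound from plating, renewed with full media change DIV 5 and 9. Spikes via adaptive detector; per-burst ISI well-mean over active bursting electrodes; AUC of DIV 5/7/9/12 recordings; loss-direction fit vs DMSO.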
# [7] = CCTE_Shafer_MEA_dev_burst_duration_mean: CCTE's Neural Network Formation Assay for Mean Burst Duration, Shafer Lab (AID 2284045);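 as to AC50: curve fitted for loss meaning shorter burst duration than DMSO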
# Method in brief: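 Primary rat cortical neurons on PEI-coated 16-electrode MEA wells, exposed from plating through day 12 with compound renewed at DIV 5 and 9; spontaneous activity recorded days 5, 7, 9, 12. Well-mean burst duration collapsed as trapezoidal AUC, fitted for loss versus DMSO.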
# [8] = CCTE_Shafer_MEA_dev_interburst_interval_mean: CCTE's Neural Network Formation Assay for Mean Interburst Interval, Shafer Lab (AID 2284046);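 also: well-mean interburst interval of bursting electrodes as AUC over four recording days; curve fitted for decrease in interburst interval relative to DMSO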
# Method in brief: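 Primary rat cortical neurons on PEI-coated 48-well MEA plates (laminin added with cells at plating) (16 electrodes/well), exposed from plating day 0 with renewal at DIV 5 and 9. Mean inter-burst interval averaged over bursting electrodes, AUC across days 5, 7, 9, 12; DMSO baseline.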
# [9] = CCTE_Shafer_MEA_dev_inter_network_spike_interval_mean: CCTE's Neural Network Formation Assay for Mean Inter-network Spike Interval, Shafer Lab (AID 2284047);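 as to AC50: potency for a decrease in mean inter-network spike interval below DMSO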
# Method in brief: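 Mean time between consecutive network-spike peaks, recorded extracellularly (adaptive spike detection) on DIV 5, 7, 9 and 12, summarized as trapezoidal AUC. Rat cortical cultures on MEAs dosed continuously days 0–12, re-dosed at feeds; loss-of-signal fit relative to DMSO.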
# [10] = CCTE_Shafer_MEA_dev_network_spike_number: CCTE's Neural Network Formation Assay for Number of Network Spikes, Shafer Lab (AID 2284048);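 also: synchronized bursts across electrodes counted on days 5 7 9 12 and integrated as AUC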;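 as to AC50: fit as a loss of signal meaning fewer network spikes than DMSO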
# Method in brief: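 Primary rat cortical neurons were seeded at 1.5 x 10^5 cells/well on PEI-coated 16-electrode MEA wells with laminin, exposed from plating day 0, compound renewed at DIV 5 and 9. Network spikes were recorded on days 5, 7, 9, 12 and summarized as trapezoidal AUC versus DMSO.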
# [11] = CCTE_Shafer_MEA_dev_network_spike_peak: CCTE's Neural Network Formation Assay for Mean Number of Electrodes in Network Spike, Shafer Lab (AID 2284049);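 as to AC50: fitted for loss of signal meaning fewer electrodes in network spikes than DMSO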
# Method in brief: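 Continuous 12-day exposure of rat cortical cultures, starting at plating, on MEA plates. Endpoint: electrodes participating in network-spike peaks, AUC across DIV 5–12, DMSO as negative control.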
# DIO2 (gene 1734) = experiment: CCTE_GLTED_hDIO2: CCTE's human Deiodinase 2 (DIO2) Inhibition Assay, Great Lakes Toxicology and Ecology Division (GLTED) Lab (AID 2284050; active = hit-call score of the fitted dose curve at least 0.9, where 1 is the maximum)
# Method in brief: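 In this cell-free test, chemicals are exposed to human deiodinase type 2 for 3 hours. Released iodide is determined spectrophotometrically via the Sandell-Kolthoff method, and signal loss relative to DMSO is fitted.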
# [12] = CCTE_Shafer_MEA_dev_spike_duration_mean: CCTE's Neural Network Formation Assay for Mean Spike Duration, Shafer Lab (AID 2284051);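 also: mean network spike duration pooled as area under curve over DIV 5 to 12 recordings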;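 as to AC50: potency for a decrease in mean network spike duration versus DMSO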
# Method in brief: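 Spontaneous activity was recorded on days 5, 7, 9 and 12 from rat cortical cultures grown on microelectrode arrays and dosed continuously from day 0, with media and compound renewed after the DIV 5 and 9 recordings. Network-spike duration was collapsed by area under the curve.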
# [13] = CCTE_Shafer_MEA_dev_network_spike_duration_std: CCTE's Neural Network Formation Assay for Standard Deviation of Network Spike Duration, Shafer Lab (AID 2284052);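 also: hits are decreases in network spike duration SD versus DMSO vehicle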
# Method in brief: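 Network spike duration variability was collapsed across recordings on days 5, 7, 9 and 12 by trapezoidal area-under-curve and fitted downward against DMSO. Cultures were rat cortical neurons on PEI-coated MEA plates, dosed continuously from plating, refed with compound DIV 5/9.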
# [14] = CCTE_Shafer_MEA_dev_per_network_spike_spike_number_mean: CCTE's Neural Network Formation Assay for Mean Number of Spikes in a Network Spike, Shafer Lab (AID 2284053);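 as to AC50: fitted as decrease in spikes per network spike relative to DMSO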
# Method in brief: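 Mean spike count within each network spike, taken in a 0.05 s window at its peak, was recorded on days 5, 7, 9 and 12 and integrated as trapezoidal area under the curve. Rat cortical cultures on MEA plates received continuous compound from day 0, refreshed at medium changes on DIV 5 and 9.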
# [15] = CCTE_Shafer_MEA_dev_per_network_spike_spike_percent: CCTE's Neural Network Formation Assay for Percent of Spikes in a Network Spike, Shafer Lab (AID 2284054)
# Method in brief: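 Primary rat cortical neurons on 16-electrode MEA wells (PEI-coated, laminin at plating), exposed from day 0 with renewal at DIV 5 and 9; spikes within 0.05 s of network-spike peaks over total spikes, AUC across days 5, 7, 9, 12.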
# DIO3 (gene 1735) = experiment: CCTE_GLTED_hDIO3: CCTE's human Deiodinase 3 (DIO3) Inhibition Assay, Great Lakes Toxicology and Ecology Division (GLTED) Lab (AID 2284055; active = hit-call score of the fitted dose curve at least 0.9, where 1 is the maximum;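 as to AC50: potency is for inhibition seen as loss of released iodide signal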)
# Method in brief: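 Enzyme activity is tracked as iodide release from substrate by recombinant human DIO3 over 3 h with chemical present. A second Sandell-Kolthoff step converts iodide to an absorbance signal, fitted relative to DMSO.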
# [16] = CCTE_Shafer_MEA_dev_LDH: CCTE's Lactate Dehydrogenase Assay for Cytotoxicity in the Neural Network Formation Assay, Shafer Lab (AID 2284068; active = hit-call score of the fitted dose curve at least 0.9, where 1 is the maximum;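 also: exposure for twelve days from plating with re-dosing on DIV 5 and 9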)
# Method in brief: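 Primary rat cortical neurons were cultured on PEI-coated MEA plates and exposed from plating through day 12, with compound renewed at medium changes on DIV 5 and 9. LDH activity was read spectrophotometrically; loss of signal versus DMSO indicates reduced viability.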
# [17] = CCTE_Shafer_MEA_acute_AB: CCTE's Alamar Blue Assay for Cytotoxicity in the Neural Acute Assay, Shafer Lab (AID 2284069; active = hit-call score of the fitted dose curve at least 0.9, where 1 is the maximum;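 also: active compounds lower the viability signal compared with DMSO wells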)
# Method in brief: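 Resazurin reduction (CellTiter Blue, 1:6 in fresh medium) read at ex 544/em 590 nm marks viability loss relative to DMSO. Cells: primary rat cortical neuron networks on microelectrode arrays, treated after baseline recording at 13 or 15 days in vitro.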
# Sequence of Estrogen receptor (Homo sapiens) (P03372 whole entry, looked up): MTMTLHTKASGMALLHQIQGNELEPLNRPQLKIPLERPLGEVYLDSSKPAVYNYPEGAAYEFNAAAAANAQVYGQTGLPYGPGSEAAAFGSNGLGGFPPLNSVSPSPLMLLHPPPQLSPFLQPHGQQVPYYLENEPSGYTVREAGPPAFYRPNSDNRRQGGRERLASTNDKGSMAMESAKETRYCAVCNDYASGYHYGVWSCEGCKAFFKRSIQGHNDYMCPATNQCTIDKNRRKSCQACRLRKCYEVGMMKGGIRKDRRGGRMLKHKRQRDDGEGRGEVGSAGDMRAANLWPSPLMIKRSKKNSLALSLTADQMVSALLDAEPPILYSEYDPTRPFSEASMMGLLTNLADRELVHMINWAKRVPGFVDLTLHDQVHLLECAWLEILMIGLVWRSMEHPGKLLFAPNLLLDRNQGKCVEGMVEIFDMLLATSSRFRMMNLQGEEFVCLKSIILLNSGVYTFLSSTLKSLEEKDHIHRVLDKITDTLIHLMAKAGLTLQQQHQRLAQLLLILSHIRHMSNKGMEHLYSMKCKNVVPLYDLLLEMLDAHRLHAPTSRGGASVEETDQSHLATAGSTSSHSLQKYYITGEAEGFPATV
compound,measurement,setting,value
C=C(C)C(N)=O,outcome,[1],inactive
same,outcome,[2],inactive
CC/C(=C(\c1ccccc1)c1ccc(OCCN(C)C)cc1)c1ccccc1,AC50,[3],329 nM (active)
same,AC50,[4],0.122 µM (active)
same,AC50,[5],0.203 µM (active)
same,AC50,[6],0.307 µM (active)
same,AC50,[7],0.0304 µM (active)
same,AC50,[8],1.03 µM (active)
same,AC50,[9],0.0578 µM (active)
same,AC50,[10],1.87 µM (active)
same,AC50,[11],0.209 µM (active)
same,AC50,DIO2 (gene 1734),46.5 µM (active) and 46.3 µM (active)
same,AC50,[12],0.35 µM (active)
same,AC50,[13],0.273 µM (active)
same,AC50,[14],0.0668 µM (active)
same,AC50,[15],3.89 µM (active)
same,AC50,DIO3 (gene 1735),84.2 µM (active)
same,outcome,DIO3 (gene 1735),inactive
same,AC50,[16],2.87 µM (active)
same,outcome,[17],inactive
CC(=O)CC(=O)N(C)C,outcome,[1],inactive
same,outcome,[2],inactive
NC(N)=S,outcome,[1],inactive
same,outcome,[2],inactive
CCCCCCCCCCCCOCCOS(=O)(=O)O,AC50,[1],107 µM (active)
same,outcome,[2],inactive
C1CCCNCC1,outcome,[1],inactive
same,outcome,[2],inactive
N[C@@H](CCC(=O)O)C(=O)O,outcome,[4],inactive
same,outcome,[5],inactive
same,outcome,[6],inactive
same,outcome,[7],inactive
same,outcome,[8],inactive
same,outcome,[9],inactive
same,outcome,[11],inactive
same,outcome,[12],inactive
same,outcome,[13],inactive
same,outcome,[14],inactive
same,outcome,[15],inactive
same,outcome,[16],inactive
CC(=O)C1=C(C)[C@@H]2C[C@@]3(C1)[C@H](C)CC[C@H]3C2(C)C,AC50,[2],0.000848 µM (active)
C=C(C)C(=O)OCCC(C)OC(=O)C(=C)C (stereo not given),AC50,DIO2 (gene 1734),49.6 µM (active)
same,AC50,DIO3 (gene 1735),36.9 µM (active)
[Na+],outcome,[2],inactive
C[C@]12CC[C@@H]3c4ccc(O)cc4CC[C@H]3[C@@H]1CC[C@@H]2O,AC50,[3],10 µM (active) and 13.5 µM (active)
same,outcome,[4],inactive
same,AC50,[5],10 µM (active)
same,outcome,[6],inactive
same,outcome,[7],inactive
same,outcome,[8],inactive
same,outcome,[9],inactive
same,outcome,[10],inactive
same,outcome,[11],inactive
same,outcome,[12],inactive
same,outcome,[13],inactive
same,outcome,[14],inactive
same,outcome,[15],inactive
same,outcome,[16],inactive
O=C1OC2(c3ccc(O)cc3Oc3cc(O)ccc32)c2ccccc21,outcome,[2],inactive
c1ccc(OCCOc2ccccc2)cc1,outcome,[17],inactive
CCCO,outcome,[2],inactive
CCCCC/C=C\C=C\C(=O)OCC,AC50,DIO2 (gene 1734),44.2 µM (active)
same,AC50,DIO3 (gene 1735),26.6 µM (active)
CCCC1CCC(=O)CC1,outcome,[2],inactive
CCCCCCCCOC(=O)c1ccc(O)cc1,AC50,[2],36.3 µM (active)
same,AC50,DIO2 (gene 1734),92.9 µM (active)
same,AC50,DIO3 (gene 1735),30.7 µM (active)
CC(=O)c1ccc2ccccc2c1,outcome,[2],inactive
CCCCN(CCO)CCO,outcome,[17],inactive
CCCCOCCOCCOCCO,outcome,[2],inactive
CC(C)(C)C1CCC(O)CC1 (stereo not given),outcome,[2],inactive
CC(C)(CO)CO,outcome,[17],inactive
COc1ccc2[nH]cc(CCNC(C)=O)c2c1,outcome,[2],inactive
CC(=O)Oc1c(C)c(C)c2c(c1C)CC[C@@](C)(CCC[C@H](C)CCC[C@H](C)CCCC(C)C)O2,outcome,[2],inactive
O=C(c1ccc(OCCN2CCCCC2)cc1)c1c(-c2ccc(O)cc2)sc2cc(O)ccc12,AC50,DIO2 (gene 1734),99.1 µM (active)
same,outcome,[17],inactive
O=C(OCc1ccccc1)c1ccccc1O,AC50,[2],37.2 µM (active)
CCC(=O)OC(C)(C)C1CC=C(C)CC1 (stereo not given),outcome,[2],inactive
CCC(C)COC(=O)CC(C)C (stereo not given),outcome,[2],inactive
[O-]/[N+](=N\O)c1ccccc1,AC50,[2],81 µM (active)
